Screening data deposited in PubChem BioAssay by several laboratories.
In the library only some 3.4% were active in any assay of this set; here they are far more common.
KLK7 zymogen act: proKLK7 (human) activation, primary screen; purified proKLK7, EDANS-DABCYL substrate fluorescence; 100% is mature enzyme control, 0% vehicle; AID 652039; activation, % at 7 µM; actives 0.9% (n = 370,000); P49862;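 active = activation above the mean of all tested compounds plus 3 SD, computed per campaign excluding outliers beyond control limits, cut at about 13% in these data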
sPLA2-III inh: Inhibits HGIII-sPLA2 liposome hydrolysis, primary screen. inhibition, % at 12.2 µM. Q9NZ20. AID 743126. QFRET BODIPY PC-A2 liposome hydrolysis, fluorescence. actives 0.56% (n = 370,000);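 active = inhibition above mean plus 3 SD of compounds lying within the high and low control bounds, cut at about 19% in these data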
ADAM17 inh: inhibits human ADAM17; recombinant ADAM17, EDANS/DABCYL FRET peptide cleavage; P78536; actives 0.83% (n = 370,000); inhibition, % at 6.95 µM; AID 720648;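 active = inhibition above the mean of compounds lying between control limits plus 3 SD, set per campaign, cut at about 8.5% in these data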
ADAM10 inh: inhibitors of human ADAM10. O14672. recombinant ADAM10, EDANS/DABCYL FRET peptide cleavage, 3 h. inhibition, % at 7 µM. actives 0.62% (n = 370,000). AID 720582;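 active = inhibition above a per-campaign cutoff equal to the mean of compounds falling between control-based bounds plus 3 SD, cut at about 20% in these data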
NRP1-CendR mod: alters CendR peptide binding to human NRP-1. FAM-RPARPAR peptide binding to NRP-1, fluorescence polarization. inhibition, % at 25 µM. actives 0.85% (n = 360,000);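 active = inhibition or corrected inhibition above about 18%, plus a signal ratio from 0.5 to 1.5, limit read from the data, passing the limit was not always enough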
Hits are given with their value; - = inactive; . = no result given; ! = not confirmed by another sample.

SMILES | KLK7 zymogen act | sPLA2-III inh | ADAM17 inh | ADAM10 inh | NRP1-CendR mod
O=S1(=O)C=CCN1Cc1cn(Cc2ccc(F)cc2)nn1 | - | - | - | - | .
Cc1ccccc1-c1cc(C(=O)NCc2cccc(Br)c2)n(CC2CC(c3cccnc3)=NO2)n1 (stereo unspecified) | - | - | - | - | 24
CN(C)c1ccc(NC(=O)CSc2nc3ccccc3c(=O)n2C2CCCCC2)cc1 | - | - | 12 | - | -
CSc1nsc(SCC(=O)N2CCc3ccccc32)n1 | - | - | - | - | 18.6
Cc1cc2cc(CNC(=O)c3ccc(S(=O)(=O)N4CCCC4)cc3)ccc2n1C | - | - | - | - | 26
O=C(Nc1ccc(F)cc1)Nc1c(-c2ccc(C(F)(F)F)cc2)nc2ncccn12 | - | - | - | - | .
C=CCNC(=O)C1CC2Cn3c(nc4cc5ccccc5cc43)C2N1C (stereo unspecified) | - | - | - | - | 19
COC(=O)C1CN(Cc2ccc(Cl)cc2)CCS(=O)(=O)N1Cc1cn(Cc2ccc(OC)cc2)nn1 (stereo unspecified) | - | - | - | - | .
COc1ccc([C@H]2CC(=O)C=C(c3ccc4c(c3)OCCO4)C2)cc1 | - | - | - | - | 26
CN(C)c1ccc(C(O)c2cc3ccccc3s2)cc1 (stereo unspecified) | - | - | 10 | - | -
CC(C)(C)NC(=O)C(c1ccc(O)cc1)N(C(=O)CCC(=O)Nc1nccs1)c1ccccc1F (stereo unspecified) | - | - | - | - | 29.0
Oc1ccc2ccccc2c1C=NN1CCN(Cc2ccc(Cl)cc2)CC1 | - | - | - | - | .
CCOC(=O)C1(Cc2ccccc2Cl)CCN(C(=O)CN2CCOC2=O)CC1 | - | - | - | - | 22.9
Cc1ccc2c(c1)C(=O)C(=O)N2CC(=O)OC(C)C | - | - | - | - | 27.4
CCOc1ccc(NC(=O)CSc2nnc(-c3n[nH]c4c3CCC4)n2N)cc1 | - | - | - | - | .
COC(=O)c1cc(-c2ccc(C)cc2)c(=O)n2c1CCC2 | - | - | - | - | .
Cc1ccc(NC(=O)Nc2cccs2)nc1 | - | - | - | - | 25
CCCCc1cc(=O)oc2cc(C)cc(OC(C)C(=O)NCc3ccccn3)c12 (stereo unspecified) | - | - | - | - | -
CC(NCc1ccco1)C(=O)N1CCN(c2cccc(C(F)(F)F)c2)CC1 (stereo unspecified) | - | - | - | - | .
Nc1cc(=O)n(Cc2ccccc2)c(=O)n1-c1ccc(Cl)cc1 | - | - | - | - | 35.7
Cc1ccn2c(NC(C)(C)C)c(-c3cccs3)nc2c1 | - | - | - | - | -
CCC1(C)CC(c2nc(-c3ccc(OC)cc3)cs2)CCS1 (stereo unspecified) | - | - | - | - | 32
COCCNC(=O)C1Cc2cc(S(=O)(=O)N3CCCC3)ccc2N1C(C)=O (stereo unspecified) | - | - | - | - | 24
O=C(COC(=O)c1ccc([N+](=O)[O-])o1)Nc1cccc(S(=O)(=O)N2CCCCC2)c1 | - | - | - | - | -
N#CCCN1CCNCC1 | - | - | - | - | 34
SMILES | KLK7 zymogen act | sPLA2-III inh | ADAM17 inh | ADAM10 inh | NRP1-CendR mod
CC(C)[C@H](NC(=O)c1ccccc1)C(=O)N1CCC[C@H]1C(=O)NCc1ccccc1 | - | - | - | - | .
CCc1c2c(nc3ccc(OC(=O)N4CCC(N5CCCCC5)CC4)cc13)-c1cc3c(c(=O)n1C2)COC(=O)[C@]3(O)CC | 63 | - | - | - | -
Cc1csc(=O)n1CC(=O)OCC(=O)Nc1ccc(C(N)=O)cc1 | - | - | - | - | -
CCCn1c(=O)c2ccccc2n2c(SCCOc3ccc(OC)cc3)nnc12 | - | - | - | - | -
C[C@H](O)[C@@H]1CN2CCc3c([nH]c4c(-c5ccc6c(c5)OCO6)cccc34)[C@@H]2C[C@@H]1N(C)C(=O)NC1CCCCC1 | - | - | - | - | .
O=C(CSc1nc2ccccc2c(=O)n1-c1ccc(F)cc1F)Nc1ccc2c(c1)CCC2 | - | - | - | - | 22
CCOC(=O)[C@@H]1[C@H]2COc3ccccc3[C@@H]2N2C(=O)N(c3ccc(Cl)cc3)C(=O)[C@]12C | - | - | - | - | 30
O=[N+]([O-])c1ccc(Sc2cccc[n+]2[O-])c2nonc12 | - | - | - | - | 34
COc1ccccc1CNC(=O)c1ccc(-c2ccccc2C(F)(F)F)o1 | - | - | - | - | -
COC(=O)[C@H](CC(C)C)N(Cc1cn(Cc2ccccc2)nn1)S(=O)(=O)c1ccc(F)cc1Br | - | - | - | - | .
